Only some compounds are listed: those with a hit (about 10% of all), similar ones and a draw of the others.
Pf growth 48h: inhibits P. falciparum growth in the first generation, 48 h | Potency, µM (series often up to 28.7 µM), for inactives: at the top dose activity change, negative = inhibition, most hits filed as inhibitors | AID 504832 | P. falciparum luciferase growth in erythrocytes, 48 h | actives 5.9% (n = 310,000); active means well fitted inhibition curve with a large enough effect; inconclusive means small, poorly fitted or top-dose-only effect, or another doubt; inactive means no such curve, though single readings can be large or run the other way; further: on the % scale 0 is the no-effect control and ±100 the full control effect
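A one-generation exposure of luciferase-tagged malaria parasites in RPMI 1640/Albumax erythrocyte culture, 37 C and 5% CO2. Inhibition is inferred from decreased luminescence after adding detection reagent.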
NS1 inh: influenza NS1 inhibition; actives 0.4% (n = 270,000); AID 2326; Potency, µM (top dose mostly 46.1 µM), without a hit: at the highest dose activity, positive = more growth; further: actives are rising curves; nearly all actives have a fitted effect of over 50% in size
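Compounds were scored for reversing the slow growth caused by influenza A NS1 in S. cerevisiae, measured by optical density at 600 nm. Assay medium contained 2% galactose at pH 6.0; NS1-free yeast of the same strain were the positive control.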
Pf growth 96h: P. falciparum growth inhibition at 96 hours | P. falciparum luciferase reporter growth, 96 h | AID 504834 | actives 6.9% (n = 320,000) | Potency, µM (doses to about 28.7 µM), for the others: top-dose activity change, negative = inhibition, usual class: inhibitors; active means well fitted inhibition curve with a large enough effect; inconclusive means small, poorly fitted or top-dose-only effect, or another doubt; inactive means no such curve, though single readings can be large or run the other way; further: on the % scale 0 is the no-effect control and ±100 the full control effect
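96 h incubation, 37 C, 5% CO2, of luciferase-reporter P. falciparum-infected RBCs (2% hematocrit, 0.05% parasitemia final) with test compounds; endpoint luminescence.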
SARS PLpro yeast: blocks SARS-CoV papain-like protease in a yeast assay | AID 485353 | actives 0.19% (n = 330,000) | S. cerevisiae expressing SARS-CoV PLpro, growth rescue | Potency, µM (series often up to 32.9 µM), for the others: at the highest dose activity, positive = growth rescue, usual class: activators; further: 0% is about no effect; nearly all actives have a fitted effect of over 55% in size
Active calls of the source: *; ? = inconclusive; nt = not tested or not shown. Unless noted, the call rests on the fitted dose curve. Potency means the concentration at half of the fitted maximal effect.

SMILES	Pf growth 48h	NS1 inh	Pf growth 96h	SARS PLpro yeast
COc1ccc(C)cc1S(=O)(=O)N(CC(=O)Nc1cccc([N+](=O)[O-])c1)c1ccc(C)c(C)c1	13µM*	6%	17%	16%
COc1ccc(OC)c(CC(NC(C)=O)C(=O)NC2CCN(S(=O)(=O)c3ccc(NC(C)=O)cc3)CC2)c1 (stereo unspecified)	15%	0%	-7%	-1%
Cc1cccc(N2CCN(c3ccc4cc(S(=O)(=O)N5CCCCC5)ccc4n3)CC2C)c1 (stereo unspecified)	?	4%	10µM*	12%
CC1(C)C/C(=N\NC(=S)Nc2ccccc2F)c2cc(O)ccc2O1	13µM*	nt	10µM*	4%
Cc1ccc(Nc2cc(C)nc(-c3ccccc3)n2)cc1	174%	-41%	7%	-6%
Cc1sc2nc3c4ccccc4c(NCc4ccco4)nn3c(=O)c2c1C	59%	-6%	5.9µM*	-1%
CC1CC(C)CN(S(=O)(=O)c2ccc(C(=O)NNC(=O)c3ccccc3F)cc2)C1 (stereo unspecified)	nt	nt	nt	-2%
Cc1ccccc1C(=O)N/N=C/c1ccccn1	-25%	7%	?	-7%
OCCC1CN(Cc2ccccc2-c2ccco2)CCN1Cc1ccccc1 (stereo unspecified)	?	3%	9.3µM*	0%
Cc1nn(CCC(=O)NCCc2ccccc2Cl)c(=O)c2nn(-c3ccccc3)c(C)c12	?	9%	?	19%
CC(C)(C)NC(=O)C1CCN(C(=O)c2ccco2)CC1	12%	15%	-5%	1%
CCc1ccc(NC(=O)C(CC)Sc2nc3cc4c(cc3c(=O)n2Cc2ccco2)OCO4)cc1 (stereo unspecified)	nt	5%	2.6µM*	-5%
COc1ccccc1CCNC(=O)CC1C(=O)NCCN1CCCc1ccccc1 (stereo unspecified)	?	27%	9%	0%
COc1cccc(NC(=O)N2C3CCCC2CC(NC(=O)C2CC2)C3)c1 (stereo unspecified)	-21%	16%	1.5µM*	15%
CC(C)CC(=O)c1c[nH]c(C(=O)NCc2cccnc2)c1	10µM*	nt	?	-1%
COc1cc(C(=O)N/C(=C\c2cn(C)c3ccccc23)C(=O)NCCN2CCOCC2)cc(OC)c1OC	0%	-18%	21%	-3%
CC(C)(C)C#CC(CCc1ccccc1)OS(N)(=O)=O (stereo unspecified)	?	11%	?	-3%
CCOC(=O)CN(C)Cc1cn[nH]c1-c1ccc2cc(OC)ccc2c1	3%	-5%	?	3%
O=C(CCl)Nc1cccn2ncnc12	10µM*	7%	nt	?
Cc1csc2nc(SCC(=O)Nc3ccccc3F)[nH]c(=O)c12	-5%	-1%	52%	-2%
Brc1ccc2[nH]c3c(N4CCc5ccccc5C4)ncnc3c2c1	1.7µM*	-12%	nt	4%
O=C(CN(c1ccccc1)S(=O)(=O)c1ccccc1[N+](=O)[O-])Nc1cccnc1	4%	11%	?	1%
O=C(NC1CCCN(Cc2ccccc2F)C1)C1CCC1 (stereo unspecified)	17%	17%	-26%	-1%
COc1cccc(-c2cccc(NC(=O)C3CCN(Cc4ccon4)CC3)c2)c1	1%	2%	?	-1%
O=C(CCCOc1ccccc1)Nc1ccc(S(=O)(=O)N2CCOCC2)cc1	12µM*	-5%	?	2%
SMILES	Pf growth 48h	NS1 inh	Pf growth 96h	SARS PLpro yeast
CCOC(=O)C1CCN(C2CCN(Cc3nc(-c4ccccc4)no3)CC2)CC1	10%	-3%	1.5µM*	1%
CCn1c(SCC(=O)NC(C)(C)C)nnc1-c1ccccn1	nt	8%	?	0%
COc1ccc(CCNC(=O)c2nn(C)c3c2CS(=O)(=O)c2ccccc2-3)c(OC)c1	-18%	-5%	?	-6%
CCn1c(NCc2cc(OC)c(OC)c(OC)c2)nc2ccccc21	-5%	12%	0.23µM*	18%
CCN(Cc1ccncc1)Cc1nc(Cc2ccccc2Cl)no1	10µM*	-31%	?	-4%
CC(C)Oc1ccc(C(=O)NCC(=O)N2CCN(S(=O)(=O)/C=C/c3ccccc3)CC2)cc1	15µM*	nt	?	-6%
Cc1ccc(NC(=O)CN(C)C(=O)Cn2ccsc2=N)cc1	0%	nt	14%	-2%
COc1cccc(C2c3[nH]c4ccccc4c3C[C@H]3C(=O)N(c4ccccc4C(=O)N4CCC[C@H]4C(=O)O)C(=O)N23)c1 (stereo partly specified)	?	?	?	4%
Cc1cc(-c2csc(NC(=O)c3ccc(S(=O)(=O)N(C)C)cc3)n2)c(C)n1-c1ccccc1	?	29%	10µM*	9%
CC(C)NC(=O)c1ccc(COCC(F)(F)C(F)F)cc1	nt	0%	13µM*	-15%
COCCN(C(=S)Nc1ccc(OC)cc1)C1CCN(C(C)C)CC1	-4%	-1%	12µM*	11%
Cc1ccc(N2C(=O)N3[C@H](c4ccc(Cl)cc4)[C@@H]4C(=O)N(C5CCCCC5)C(=O)[C@@H]4[C@]3(Cc3ccccc3)C2=O)cc1	?	-16%	3.7µM*	-1%
COc1ccc(C(CNc2ccc(S(=O)(=O)N3CCCC3)cc2[N+](=O)[O-])N2CCCC2)cc1 (stereo unspecified)	?	5%	10µM*	5%
N#CCC(=O)Nc1ccc(C(=O)OCC(=O)N=c2sccn2Cc2ccccc2Cl)cc1	12µM*	nt	?	3%
Clc1ccc(CNc2ccc3nnc(-c4ccccc4)n3n2)cc1	?	-11%	57%	-2%
Cc1nc(CC(C)C)cc(C(=O)N2CCCC(CNS(=O)(=O)c3cccs3)C2)n1 (stereo unspecified)	18%	2%	8.3µM*	0%
CCOc1ccc(/C=N/NC(=O)c2ccccc2Cl)cc1CN1CC2CC(C1)c1cccc(=O)n1C2 (stereo unspecified)	8.3µM*	nt	-23%	2%
O=C(Nc1ccnn1C1CCN(Cc2cc(Cl)ccc2O)CC1)c1cccnc1	?	5%	26%	-5%
N#Cc1cc(Sc2ccccn2)c(Sc2ccccn2)cc1C#N	9%	4%	34%	11%
Cc1cccc(C)c1NC(=O)CSc1nnc(Cc2ccccc2)o1	-17%	-1%	12µM*	2%
OCCOCCn1c(-c2ccccc2)nc(=S)c2c1CCCC2	nt	-5%	10µM*	1%
CCOc1ccc(-n2c(Cc3cc(=O)[nH]c(=O)[nH]3)nnc2SCc2cccnc2)cc1	nt	2%	13µM*	5%
CC1(NC(=O)Cn2cc(C(F)(F)F)ccc2=O)CCS(=O)(=O)C1 (stereo unspecified)	12%	nt	?	-6%
CCOc1ccc(N(CC(=O)N2CCN(c3ccccc3OC)CC2)S(=O)(=O)c2ccc(C)cc2)cc1	?	15%	12µM*	-4%

Source: PubChem
